Each structure is given as a SMILES string. Where “and” joins values, the source holds several entries; their conditions need not be identical. Identical values can stand only once. The panel holds about 79,000 compounds, 15% with a hit somewhere; the sample as a whole holds those more often. Some compounds were tested as several samples or in several runs, with calls that do not always agree. Calls of active or inactive are those of the source. Rule as the data show it: active = growth inhibition above about 70%; inactive = the rest.

This experiment is described as follows: NCI Yeast Anticancer Drug Screen. Data for the bub3 strain (AID 167). The conditions noted are these: S. cerevisiae bub3 mutant strain, at 50.0 µM, stronger effect = higher value. Summed up: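 Steps: expose the mutant yeast strain to compound; grow alongside vehicle-treated cultures; measure growth; express inhibition against the vehicle cultures.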
For `CNC(=O)OCc1c(COC(=O)NC)c(C)n(-c2ccc(Cl)c(Cl)c2)c1C`, the growth inhibition is 87% (active).

Consider `COc1ccc2nc(N/N=C/c3sccc3C)cc(C)c2c1`, for which the growth inhibition was 86% (active).

Consider `CCCCCCCCCCCC[N+](C)(C)Cc1ccccc1` (tested in a mixture with another compound), for which the growth inhibition was 99.8% (active) and 99.3% (active) and 98.3% (active).

`CC(C)c1ccc(O)c(=O)cc1`: the growth inhibition was 92.7% (active) and 93.3% (active) and 92.8% (active).

For `O=C(O)/C=C\C(=O)NNc1ccc(Br)cc1`, the growth inhibition was 98.5% (active).

Regarding `S=c1[nH]nc(Cc2ccccc2)c(=S)[nH]1`, the growth inhibition is 71.2% (active).

`COc1ccc2nc3cccc([N+](=O)[O-])c3c(NCCCO)c2c1`: the growth inhibition is 85.2% (active).

As for `CCN(CC)CCSc1c2ccccc2nc2cc(NCC(=O)Nc3ccccc3-c3ccccc3NC(=O)CNc3ccc4c(SCCN(CC)CC)c5ccccc5nc4c3)ccc12`, the growth inhibition is 90.5% (active).

Take `Cc1ccc(N(C=O)c2c([N+](=O)[O-])cc([N+](=O)[O-])c3c2=[N+]([O-])CN=3)cc1`: the growth inhibition is 11% (inactive).

Take `Nc1ccccc1SSc1ccccc1N`: the growth inhibition was 98.3% (active) and 99.1% (active).

As for `COc1ccc(C(=O)OCCc2ccccc2)cc1`, the growth inhibition is 56.5% (inactive).

As for `COc1ccc(C(=O)NCCN(C)C)c2nc3ccccc3cc12`, the growth inhibition was -31.9% (inactive).

As for `NCC(O)CSCc1ccc(Cl)cc1` (stereo unspecified), the growth inhibition is 74.1% (active).

Take `O=c1[nH]c(=O)n(CCCO)cc1F`: the growth inhibition is -26.6% (inactive).

In the case of `CCCCCCCCCCCC[N+](C)(C)C`, the growth inhibition is 57.2% (inactive) and 82.1% (active) and 97.2% (active).

`COc1ccc(/C(=N/O)c2ccccc2C2=Nc3ccccc3C(NCc3ccccc3)O2)cc1C` (stereo unspecified): the growth inhibition is 94.8% (active).

As for `CCCC(=O)OC(OC(=O)CCC)c1ccc([N+](=O)[O-])o1`, the growth inhibition is 14.4% (inactive).

`O=C(/C(=C/c1ccccc1)CBr)c1ccccc1`: the growth inhibition was 57.4% (inactive) and 83.7% (active).

Take `O=C(Cc1ccccc1F)NC1=C(Cl)C(=O)c2ccccc2C1=O`: the growth inhibition was 54% (inactive).

Consider `Cc1cccc(N2CCN(C(=O)/C(=C/c3ccccc3)NC(=O)c3ccccc3)CC2)c1`, for which the growth inhibition was 10.1% (inactive).

As to `c1cc(Nc2ccc3c(c2)OCO3)c2cc(C3CCCCC3)ccc2n1`, the growth inhibition is 98.6% (active).

On to `Cc1ccc2nc(N/N=C/c3ccc(C)s3)cc(C)c2c1`, for which the growth inhibition is 91.7% (active).

With `COc1cc(NCCCCCNC(C)C)c2ncccc2c1Cl`, the growth inhibition was 36.5% (inactive).

On to `COc1ccc2cc(CN3CCC(C4CCN(Cc5ccc6cc(OC)ccc6c5)CC4)CC3)ccc2c1`, for which the growth inhibition was 89% (active).

Take `CC(=O)O/N=C/c1c2ccccc2cc2ccccc12`: the growth inhibition is 43.1% (inactive).

Consider `CC[C@@]1(OC(=O)CN(C)C)C(=O)OCc2c1cc1n(c2=O)Cc2cc3ccccc3nc2-1`, for which the growth inhibition was 93.7% (active).

As for `CC1(C)CC(=O)C(C(CC(c2ccccc2)c2cc3c(cc2O)OCO3)C2=C(O)CC(C)(C)CC2=O)=C(O)C1` (stereo unspecified), the growth inhibition was 96% (active).

On to `CCCCCCC(CCl)c1sc(-c2csc(CCNC(=O)OC(C)(C)C)n2)nc1C(=O)OC` (stereo unspecified), for which the growth inhibition is 9.85% (inactive).

`Cc1ccc2c(/C=C/c3ccc(N(C)C)cc3)ccnc2c1C`: the growth inhibition was 79.5% (active).

With `Cc1cc(SC#N)ccc1O`, the growth inhibition was 91.3% (active) and 88.4% (active) and 95% (active).

On to `O=C1C(Br)=CC(Br)(Br)C=C1Br`, for which the growth inhibition was 92% (active).

Values taken from PubChem BioAssay (NCI).
